From PubChem BioAssay (EPA / NIEHS)
The source made the active and inactive calls. The calls were made as follows: active = hit-call score of the fitted dose curve at least 0.9, where 1 is the maximum; inactive = score below 0.9.

What was measured:
[1] = read-out: Monocyte Chemoattractant Protein-1 (MCP1), CCL2 (gene 6347); assay: BSK_CASM3C_MCP1: BioMAP Diversity Plus: CASM3C Assay for Monocyte Chemoattractant Protein-1 (MCP1) Biomarker Activity (AID 2283046); conditions: primary human coronary artery smooth muscle cells; actives raise or lower the signal;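 also: MCP-1 level quantified by ELISA 24 h after dosing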
[2] = BSK_CASM3C_Proliferation: Cell Proliferation Assessment in the BioMAP Diversity Plus: CASM3C Assay (AID 2283047); conditions: primary human coronary artery smooth muscle cells;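 also: sulforhodamine B total protein stain as relative cell number at 560 nm; sub-confluent cells exposed 48 h before staining; fitted both ways against DMSO so gain or loss of cell number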
[3] = read-out: Monokine induced gamma interferon (MIG), CXCL9 (gene 4283); assay: BSK_CASM3C_MIG: BioMAP Diversity Plus: CASM3C Assay for Monokine induced gamma interferon (MIG) Biomarker Activity (AID 2283048); conditions: primary human coronary artery smooth muscle cells; actives raise or lower the signal;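 also: MIG protein level measured by ELISA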
[4] = read-out: serum amyloid A (SAA), SAA1 (gene 6288); assay: BSK_CASM3C_SAA: BioMAP Diversity Plus: CASM3C Assay for serum amyloid A (SAA) Biomarker Activity (AID 2283049); conditions: primary human coronary artery smooth muscle cells; actives raise or lower the signal;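 also: SAA protein level quantified by ELISA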
[5] = BSK_CASM3C_SRB: Viability Assessment in the BioMAP Diversity Plus: CASM3C Assay (AID 2283050); conditions: primary human coronary artery smooth muscle cells;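 also: total protein by SRB staining as cytotoxicity measure in parallel cultures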
[6] = read-out: Thrombomodulin, THBD (gene 7056); assay: BSK_CASM3C_Thrombomodulin: BioMAP Diversity Plus: CASM3C Assay for Thrombomodulin Biomarker Activity (AID 2283051); conditions: primary human coronary artery smooth muscle cells; actives raise or lower the signal;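 also: thrombomodulin protein level measured by ELISA 24 h after dosing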
[7] = read-out: Tissue Factor, F3 (gene 2152); assay: BSK_CASM3C_TissueFactor: BioMAP Diversity Plus: CASM3C Assay for Tissue Factor Biomarker Activity (AID 2283052); conditions: primary human coronary artery smooth muscle cells; actives raise or lower the signal;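 also: cell surface tissue factor protein level read by ELISA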
[8] = read-out: Interferon-gamma inducible Protein 10 (IP10), CXCL10 (gene 3627); assay: BSK_hDFCGF_IP10: BioMAP Diversity Plus: hDFCGF Assay for Interferon-gamma inducible Protein 10 (IP10) Biomarker Activity (AID 2283053); conditions: primary human foreskin fibroblasts; actives raise or lower the signal
Procedure, shortened: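 Human foreskin fibroblast primary cells (hDFCGF system) were dosed with chemical and assayed at 24 h; IP-10 measured by ELISA. Activity fitted bidirectionally relative to DMSO negative control as baseline.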

[9] = read-out: Urokinase-type plasminogen activator receptor (uPAR), PLAUR (gene 5329); assay: BSK_CASM3C_uPAR: BioMAP Diversity Plus: CASM3C Assay for Urokinase-type plasminogen activator receptor (uPAR) Biomarker Activity (AID 2283054); conditions: primary human coronary artery smooth muscle cells; actives raise or lower the signal;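 also: cell-surface uPAR protein level quantified by ELISA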
[10] = read-out: Vascular cell adhesion molecule 1 (VCAM1), VCAM1 (gene 7412); assay: BSK_CASM3C_VCAM1: BioMAP Diversity Plus: CASM3C Assay for Vascular cell adhesion molecule 1 (VCAM1) Biomarker Activity (AID 2283055); conditions: primary human coronary artery smooth muscle cells; actives raise or lower the signal;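 also: VCAM-1 protein level quantified by ELISA on the cells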
[11] = read-out: Collagen III, COL3A1 (gene 1281); assay: BSK_hDFCGF_CollagenIII: BioMAP Diversity Plus: hDFCGF Assay for Collagen III Biomarker Activity (AID 2283056); conditions: primary human foreskin fibroblasts; actives raise or lower the signal
Procedure, shortened: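 ELISA read-out of collagen III from human skin fibroblast cultures sampled 24 h post-dosing. Values were derived by bidirectional fitting relative to the DMSO vehicle control.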

[12] = read-out: Epidermal growth factor receptor (EGFR), EGFR (gene 1956); assay: BSK_hDFCGF_EGFR: BioMAP Diversity Plus: hDFCGF Assay for Epidermal growth factor receptor (EGFR) Biomarker Activity (AID 2283057); conditions: primary human foreskin fibroblasts; actives raise or lower the signal
Procedure, shortened: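 Primary human foreskin fibroblasts were exposed to compound for 24 h, after which cell-surface EGFR was quantified by ELISA. Activity was fitted bidirectionally against the DMSO negative control as baseline.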

[13] = read-out: Interleukin-8 (IL8), CXCL8 (gene 3576); assay: BSK_hDFCGF_IL8: BioMAP Diversity Plus: hDFCGF Assay for Interleukin-8 (IL8) Biomarker Activity (AID 2283058); conditions: primary human foreskin fibroblasts; actives raise or lower the signal
Procedure, shortened: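 Cells used are human skin primary fibroblasts. Chemical is added, cultures run 24 h, then IL-8 is quantified by ELISA, and gain or loss versus DMSO control is fitted in both directions.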

[14] = BSK_hDFCGF_Proliferation: Cell Proliferation Assessment in the BioMAP Diversity Plus: hDFCGF Assay (AID 2283059); conditions: primary human foreskin fibroblasts;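 also: curves fitted for both rise and fall of signal versus DMSO baseline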
Procedure, shortened: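 This proliferation readout used SRB total-protein staining of human foreskin fibroblasts […], normalized to DMSO with bidirectional curve fitting.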

[15] = BSK_hDFCGF_SRB: Viability Assessment in the BioMAP Diversity Plus: hDFCGF Assay (AID 2283061); conditions: primary human foreskin fibroblasts;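 also: cells exposed to compound for 24 h before the read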
Procedure, shortened: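 Readout is SRB absorbance at 560 nm, reflecting total protein in parallel cultures of human foreskin fibroblasts harvested 24 h after chemical dosing. Activity was fitted bidirectionally relative to DMSO.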

[16] = read-out: TIMP metallopeptidase inhibitor 1 (TIMP1), TIMP1 (gene 7076); assay: BSK_hDFCGF_TIMP1: BioMAP Diversity Plus: hDFCGF Assay for TIMP metallopeptidase inhibitor 1 (TIMP1) Biomarker Activity (AID 2283062); conditions: primary human foreskin fibroblasts; actives raise or lower the signal
Procedure, shortened: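 Human skin fibroblasts (primary), hDFCGF system; compound exposure 24 h; TIMP-1 by ELISA; bidirectional fit vs DMSO negative control; overt cytotoxicity by SRB in parallel wells.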

[17] = read-out: Monokine induced gamma interferon (MIG), CXCL9 (gene 4283); assay: BSK_hDFCGF_MIG: BioMAP Diversity Plus: hDFCGF Assay for Monokine induced gamma interferon (MIG) Biomarker Activity (AID 2283063); conditions: primary human foreskin fibroblasts; actives raise or lower the signal
Procedure, shortened: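 Chemicals were added to primary human foreskin fibroblast cultures, which were sampled 24 h later. MIG levels were then quantified by ELISA and responses fitted in both directions relative to DMSO.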

[18] = read-out: Matrix Metallopeptidase 1 (MMP1), MMP1 (gene 4312); assay: BSK_hDFCGF_MMP1: BioMAP Diversity Plus: hDFCGF Assay for Matrix Metallopeptidase 1 (MMP1) Biomarker Activity (AID 2283064); conditions: primary human foreskin fibroblasts; actives raise or lower the signal
Procedure, shortened: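 Primary human foreskin fibroblasts in the hDFCGF system were dosed with test chemical, and MMP1 was measured by ELISA 24 h later. Values come from bidirectional curve fitting against the DMSO baseline.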

[19] = read-out: Macrophage colony-stimulating factor (MCSF), CSF1 (gene 1435); assay: BSK_hDFCGF_MCSF: BioMAP Diversity Plus: hDFCGF Assay for Macrophage colony-stimulating factor (MCSF) Biomarker Activity (AID 2283060); conditions: primary human foreskin fibroblasts; actives raise or lower the signal
Procedure, shortened: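 Primary human foreskin fibroblasts dosed with chemical; 24 h later, M-CSF quantified by ELISA; curves fitted in both directions vs DMSO negative control.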

[20] = read-out: Vascular cell adhesion molecule 1 (VCAM1), VCAM1 (gene 7412); assay: BSK_hDFCGF_VCAM1: BioMAP Diversity Plus: hDFCGF Assay for Vascular cell adhesion molecule 1 (VCAM1) Biomarker Activity (AID 2283065); conditions: primary human foreskin fibroblasts; actives raise or lower the signal;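 as to AC50: VCAM-1 protein level quantified by ELISA after 24 h chemical exposure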
Procedure, shortened: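 Human foreskin fibroblast primary cells, chemical exposure 24 h; VCAM-1 by ELISA; bidirectional fit, DMSO = negative control/baseline.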

For CCOCCO, the outcome [1] was “inactive”, the outcome [2] was “inactive” and the outcome [3] was “inactive”. The outcome [4] was “inactive”, the outcome [5] was “inactive” and the outcome [6] was “inactive”. For the same compound, the outcome [7] was “inactive”, the outcome [8] was “inactive” and the outcome [9] was “inactive”. The outcome [10] was “inactive”, the outcome [11] was “inactive” and the outcome [12] was “inactive”. The outcome [13] was “inactive”, the outcome [14] was “inactive” and the outcome [15] was “inactive”. For the same compound, the outcome [16] was “inactive”, the outcome [17] was “inactive” and the outcome [18] was “inactive”.
With CCCN(C1CCN(C(=O)C2CCNCC2)CC1)[C@@H]1CCc2ccc(OC)cc2C1 the outcome [1] was “inactive”, the outcome [2] was “inactive” and the outcome [3] was “inactive”. For the same compound, the outcome [4] was “inactive”, the outcome [5] was “inactive” and the outcome [6] was “inactive”. For the same compound, the outcome [7] was “inactive”, the outcome [8] was “inactive” and the outcome [9] was “inactive”. For the same compound, the outcome [10] was “inactive”, the outcome [11] was “inactive” and the outcome [12] was “inactive”. For the same compound, the outcome [13] was “inactive”, the outcome [14] was “inactive” and the outcome [19] was “inactive”. The outcome [15] was “inactive”, the outcome [16] was “inactive” and the outcome [17] was “inactive”. The outcome [18] was “inactive” and the outcome [20] was “inactive”.
For C1=CCCC=CCCC=CCC1, the outcome [1] was “inactive”, the outcome [2] was “inactive” and the outcome [3] was “inactive”. The outcome [4] was “inactive”, the outcome [5] was “inactive” and the outcome [6] was “inactive”. For the same compound, the outcome [7] was “inactive”, the outcome [8] was “inactive” and the outcome [9] was “inactive”. The outcome [10] was “inactive”, the outcome [11] was “inactive” and the outcome [12] was “inactive”. For the same compound, the outcome [13] was “inactive”, the outcome [14] was “inactive” and the outcome [19] was “inactive”. For the same compound, the outcome [15] was “inactive”, the outcome [16] was “inactive” and the outcome [17] was “inactive”. For the same compound, the outcome [18] was “inactive” and the outcome [20] was “inactive”.
In the case of Clc1nc(Cl)c(Cl)c(Cl)c1Cl, the outcome [1] is reported as “inactive”, the outcome [2] is reported as “inactive” and the outcome [3] is reported as “inactive”. The outcome [4] was “inactive”, the outcome [5] was “inactive” and the outcome [6] was “inactive”. For the same compound, the outcome [7] was “inactive”, the outcome [8] was “inactive” and the outcome [9] was “inactive”. The outcome [10] was “inactive”, the outcome [11] was “inactive” and the outcome [12] was “inactive”. The outcome [13] was “inactive”, the outcome [14] was “inactive” and the outcome [15] was “inactive”. For the same compound, the outcome [16] was “inactive”, the outcome [17] was “inactive” and the outcome [18] was “inactive”. For the same compound, the outcome [20] was “inactive”.
In the case of CC/C(=C\C(=N/O)C(N)=O)C(C)[N+](=O)[O-] (stereo unspecified), the outcome [1] is reported as “inactive”, the outcome [2] is reported as “inactive” and the outcome [3] is reported as “inactive”. For the same compound, the outcome [4] was “inactive”, the outcome [5] was “inactive” and the outcome [6] was “inactive”. The outcome [7] was “inactive”, the outcome [8] was “inactive” and the outcome [9] was “inactive”. For the same compound, the outcome [10] was “inactive”, the outcome [11] was “inactive” and the outcome [12] was “inactive”. For the same compound, the outcome [13] was “inactive”, the outcome [14] was “inactive” and the outcome [19] was “inactive”. The outcome [15] was “inactive”, the outcome [16] was “inactive” and the outcome [17] was “inactive”. For the same compound, the outcome [18] was “inactive” and the outcome [20] was “inactive”.
For O=C(O)c1cccc(N(Cc2cccnc2)c2ccc(OC(F)F)c(OC(F)F)c2)c1, the outcome [1] was “inactive”, the AC50 [2] was 6.98 µM (active) and the outcome [3] was “inactive”. The outcome [4] was “inactive”, the outcome [5] was “inactive” and the outcome [6] was “inactive”. For the same compound, the outcome [7] was “inactive”, the outcome [8] was “inactive” and the outcome [9] was “inactive”. The outcome [10] was “inactive”, the outcome [11] was “inactive” and the outcome [12] was “inactive”. The outcome [13] was “inactive”, the outcome [14] was “inactive” and the outcome [19] was “inactive”. For the same compound, the outcome [15] was “inactive”, the outcome [16] was “inactive” and the outcome [17] was “inactive”. The outcome [18] was “inactive” and the AC50 [20] was 1.27 µM (active).
With COc1ccc(/C=C/S(=O)(=O)NC(=O)c2ccc(C)cc2Cl)cc1 the outcome [1] was “inactive”, the AC50 [2] was 18.9 µM (active) and the outcome [3] was “inactive”. The outcome [4] was “inactive”, the outcome [5] was “inactive” and the outcome [6] was “inactive”. The outcome [7] was “inactive”, the outcome [8] was “inactive” and the outcome [9] was “inactive”. The outcome [10] was “inactive”, the outcome [11] was “inactive” and the outcome [12] was “inactive”. The outcome [13] was “inactive”, the AC50 [14] was 13.6 µM (active) and the outcome [15] was “inactive”. The outcome [16] was “inactive”, the outcome [17] was “inactive” and the outcome [18] was “inactive”. For the same compound, the outcome [20] was “inactive”.
